Shown are actives, neighbours in structure and some others; about 4.2% of the full set was active somewhere.
Mito fusion yeast: qHTS Assay for Small Molecule Inhibitors of Mitochondrial Division or Activators of Mitochondrial Fusion. 320,000 tested, 0.23% active. S. cerevisiae fusion-defective mutant growth rescue, CellTiterGlo 48 h. Potency, µM (doses to about 46.1 µM), inactives show at the highest dose growth rescue (activation), actives largely listed as activators; also: % of control where 0% means no effect; nearly all actives have a fitted effect of over 45% in size
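Compounds are tested for their ability to restore growth of mitochondrial fusion-defective yeast strains at non-permissive 37C in YPEG medium over 48 hours. Viability is quantified by luciferase luminescence.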
AT treatment: qHTS Assay for Identifying a Potential Treatment of Ataxia-Telangiectasia; F2112 A-T fibroblasts, KAP-1 phosphorylation AlphaLISA; neocarzinostatin DNA damage 30 min before lysis; Potency, µM (top dose mostly 57.5 µM), without a hit: at the top dose activation, actives largely listed as activators; 320,000 tested, 0.19% active; AID 485349, 2010; also: % of control where 0% means no effect; nearly all actives have a fitted effect of over 45% in size
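hTERT-immortalized A-T patient fibroblasts (F2112), 500 cells/well in OPTI-MEM, 1% FBS, got compounds for 60 min, then NCS for 30 min at 37C. Lysates were then assayed for phospho-KAP-1 by AlphaLISA (anti-pKAP1 donor, anti-KAP1 acceptor beads), 6 hr at 25C.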
MCF10A rereplic: A quantitative high throughput screen for small molecules that induce DNA re-replication in MCF 10a normal breast cells. MCF 10A DNA re-replication, Hoechst nuclear intensity, 48 h. Potency, µM (doses to about 46.1 µM), inactives show at the top dose activity, positive = re-replication, usual class: activators. 350,000 tested, 2.9% active. AID 624296, 2012; also: % of control where 0% means no effect; nearly all actives have a fitted effect of over 50% in size
SW480 rerep: A quantitative high throughput screen for small molecules that induce DNA re-replication in SW480 colon adenocarcinoma cells; 340,000 tested, 1.8% active; AID 624297, 2012; SW480 DNA re-replication, Hoechst DNA content imaging, 48 h; Potency, µM (highest dose often 46.1 µM), without a hit: top-dose re-replication activation, hits mostly activators; also: % of control where 0% means no effect; nearly all actives have a fitted effect of over 55% in size
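Image-based DNA-content assay: after two days of treatment, nuclei were labelled with the DNA dye Hoechst and imaged, and hits were compounds raising the count of nuclei showing high fluorescence intensity.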
a7 integrin act: qHTS for Activators of Integrin-Mediated Alleviation for Muscular Dystrophy; 350,000 tested, 0.064% active; Potency, µM (highest dose often 38.3 µM), for inactives: top-dose activation, hits mostly activators; alpha7betagal myoblasts, beta-gal FDG fluorescence, 48 h;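 also: 100% = response of the positive control SU9516; nearly all actives have a fitted effect of over 60% in size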
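Alpha7betagal+/- myoblasts (passage 13) were plated 16-24 hr, then exposed to compounds (1:260 dilution of DMSO stock) for 48 hours at 37C. After MPER lysis, β-galactosidase reporter activity was read as FDG fluorescence (ex 480/em 540) after 30 minutes.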
An asterisk follows results filed as active; u = inconclusive; x = no result shown; [ ] = another dose, or the depositor's remark. Calls follow the shape of the dose curve; as a rule, active = well fitted activation curve with a large enough effect; inconclusive = small, poorly fitted or top-dose-only effect; inactive = no such curve, though single readings can be large or run the other way. Potency is read from the fitted curve at half-maximal effect.

SMILES	Mito fusion yeast	AT treatment	MCF10A rereplic	SW480 rerep	a7 integrin act
O=C1CC2(CCN(C(=O)c3ccc(F)c(F)c3)CC2)Oc2ccccc21	8%	4%	u	-123%	12%
O=C(c1ccc(Cn2c(=S)[nH]c3cc4c(cc3c2=O)OCO4)cc1)N1CCN(c2ccccc2)CC1	-4%	1%	0%	-1%	7%
Cc1ccc(-c2nc(N)sc2-c2ccc(C)cc2)cc1	-3%	11%	23µM*	3%	-2%
COc1cccc(Sc2ccccc2/C=N/NC(N)=O)c1	0%	5%	u	6.5µM*	5%
NC(=O)CCCn1c(C(=O)c2cc(Cl)c(N)c(Cl)c2)c2ccc([N+](=O)[O-])cc2[n+]1[O-]	-13%	-8%	16µM*	21µM*	-20%
O=C(Nc1cccc(-c2csc(Nc3ccc(Cl)cc3)n2)c1)c1cccc(C(F)(F)F)c1	-127%	-10%	4.1µM*	-2%	-48%
Cc1cc(C(=O)CN2C(=O)C(=O)N(Cc3ccco3)C2=O)c(C)n1CCc1ccc(F)cc1	12%	-4%	u	u	0%
CCc1ccc(N2CC(C(=O)OCC(=O)Nc3ccc(C#N)cc3)CC2=O)cc1 (stereo not drawn)	-1%	-1%	-1%	-11%	-9%
CCc1nnc(NC(=O)CCS(=O)(=O)c2ccc(C)cc2)s1	-2%	-1%	130%	1%	-58%
O=C(Nc1nc(-c2ccccc2)c(-c2ccccc2)o1)c1ccc(F)cc1	-6%	-3%	u	4%[9.22 µM]	-51%
COc1cc(C2OC(=O)c3c2ccc(OC)c3OC)ccc1O (stereo not drawn)	-5%	20%	x	x	x
CN(CC(=O)Nc1cccc(F)c1)C(=O)CCc1nc2sc3c(c2c(=O)[nH]1)CCCC3	-2%	5%	u	u	1%
O=[N+]([O-])c1cc(Br)c(O)c(/C=N/Nc2nnnn2-c2cccc3ccccc23)c1	1%	-1%	4.1µM*	14%	8%
COc1cccc(C(C[N+](=O)[O-])c2c(C)[nH]n(-c3ccccc3)c2=O)c1 (stereo not drawn)	-16%	-4%	18%	u	-8%
Cc1ccc(C(=O)CSc2nnc3c4ccccc4nc(C(C)(C)C)n23)cc1	12%	10%	6.5µM*	13µM*	-7%
CCC(=O)NC(c1ccc(Cl)cc1Cl)c1ccc2cccnc2c1O (stereo not drawn)	-1%	0%	u	0.52µM*	-30%
Cc1ccc2c(c1)N(C(=O)CCC(=O)NCc1ccccc1)CC(C)O2 (stereo not drawn)	0%	2%	1%	-3%	u
O=c1[nH]c(/C(Cl)=C/c2cc(Cl)ccc2O)nc2cc(Cl)ccc12	22%	-5%	15µM*	26%	-24%
CCN(CC)c1ccc(-c2nnc(SCC(=O)Nc3ccccc3C#N)n2-c2ccccc2)cc1	-2%	9%	27%	10%	-52%
Cc1oc(=O)c(NC(=O)c2ccc(Cl)cc2)cc1C(=O)c1ccccc1	-3%	-8%	8.2µM*	u	-68%
CC(C)(C)OC(=O)N1CCCC1C(=O)NCCc1ccccc1 (stereo not drawn)	-1%	9%	u	0%	13%
COc1ccc(CCn2c(C3CCCCC3)nc3c(c(=O)c4ccccc4n3C)c2=O)cc1	-1%	-3%	3.7µM*	-22%	-28%
Cc1cccc(NC(=O)/C(C#N)=C/c2ccc(F)cc2)n1	1%	0.71µM*	0%	27%	1%
C=CCn1c(=N)c(S(=O)(=O)c2ccc(C)c(C)c2)cc2c(=O)n3ccccc3nc21	3%	-3%	23µM*	u	13%
CCCc1nn(C)c(C(=O)Nc2ccc(Cl)cc2)c1Cl	10%	4%	-1%	-8%	-2%
COc1cc(SC)ccc1C(=O)N1CCN(c2ccccc2OC)CC1	0%	4%	18µM*	u	-3%
C[C@H]1CN([C@@H](C)CO)C(=O)c2cccc(NS(=O)(=O)c3ccc(Cl)cc3)c2O[C@@H]1CN(C)CC1CCCCC1	x	3%	-2%	1%	-13%
CCOC(=O)c1cc(-c2ccccc2)nc2ccc(C)cc12	-1%	30%	u	4%	-11%
